Results filed as inconclusive are left out. Where a call stands in place of a potency, no number is given. Active and inactive are the calls of the source. Calls follow the shape of the dose curve; as a rule, active = well fitted activation curve with a large enough effect in the signal ratio in the repeat runs, with a control signal flat (not every such curve was filed as active); inconclusive = weak or mixed curves; inactive = flat fitted curve, though single readings scatter; the % refers to the signal ratio.

The test is described as follows: qHTS assay for small molecule activators of the heat shock response signaling pathway (AID 743210). The conditions noted are these: HeLa HSE-bla reporter, beta-lactamase ratio, 5 h; series mostly up to 62.6 µM. From the text: U.S. Tox21 Program National Center for Advancing Translational Sciences [NCATS] NIH Chemical Genomics Center [NCGC] U.S. Environmental Protection Agency [EPA] National Institutes of Environmental Health Sciences [NIEHS] National Toxicology Program [NTP] U.S. Food and Drug Administration [FDA] Tox21 Assay Overview: Various chemicals, environmental and physiological stress conditions may lead to the activation of heat shock response/ unfolded protein response (HSR/UPR). There are three heat shock transcription factors (HSFs) (HSF-1, -2, and -4) mediating transcriptional regulation of the human HSR. To identify the compounds that activate HSR signaling, HSE-bla HeLa cell line (Invitrogen, Carlsbad, CA, USA) containing a beta-lactamase reporter gene under the control of the heat shock response elements was used to screen the Tox21 10K compound library.
Tox21 Assay Protocol Summary: The CellSensor HSE-bla HeLa cells (Invitrogen, Carlsbad, CA, USA) were dispensed at 1500 cells/6uL/well into 1536-well black wall/clear bottom plates using a Multidrop combi (Thermo Fisher Scientific, Waltham, MA) dispenser. After the assay plates were incubated at 37 C and 5% CO2 overnight, 23 nL of compounds dissolved in DMSO, positive controls or DMSO only was transferred to the assay plate by a Pintool station (Kalypsys, San Diego, CA). The plates were incubated at 37 C for 5 h. After 1 uL of LiveBLAzerTM B/G FRET substrate was added using a Flying Reagent Dispenser (Beckman Coulter, Indianapolis, IN, USA), the plates were incubated at room temperature for 2.5 h, and fluorescence intensity was measured by an Envision plate reader (PerkinElmer, Shelton, CT).
Consider `Cc1onc(-c2ccccc2)c1C(=O)Cl`, for which the Potency result was “inactive”.

Regarding `Cc1ccccc1C(=O)Nc1ccc(C(=O)N2CCCC(O)c3cc(Cl)ccc32)c(C)c1` (stereo not given), the Potency result was “inactive”.

Regarding `COc1cc(C)ccc1C(C)C`, the Potency entry is “inactive”.

With `CCCCC1CCC(=O)O1` (stereo not given), the Potency entry is “inactive”.

With `CCOc1ccccc1N`, the Potency result was “inactive”.

`CCCCCCCOC(=O)CCC`: the Potency entry is “inactive”.

For the molecule `CC(=O)O[C@H]1CC[C@@]2(C)C(=CC[C@@H]3[C@@H]2CC[C@]2(C)C(C(C)=O)=CC[C@@H]32)C1`, the Potency result was “inactive”.

As to `CC(=O)N[C@@H](CC(C)C)C(=O)O`, the Potency result was “inactive”.

On to `FC(F)(F)C(Cl)(Cl)Cl`, for which the Potency entry was “inactive”.

As to `COC(C)CCO` (stereo not given), the Potency result was “inactive”.

With `COc1ccccc1OCC(O)COC(N)=O` (stereo not given), the Potency result is “inactive”.

Take `CN1[C@@H]2CC[C@H]1CC(OC(=O)c1c[nH]c3ccccc13)C2` (stereo not given in full): the Potency result was “inactive”.

`OCc1c2ccccc2cc2ccccc12`: the Potency result is “inactive”.

`CCCNC(C)C(=O)Nc1c(C)csc1C(=O)OC` (stereo not given): the Potency entry is “inactive”.

For the molecule `CC1=C(O)C(=O)OC1C` (stereo not given), the Potency result is “inactive”.

For the molecule `CCCCCCCCc1ccc(S(=O)(=O)O)cc1`, the Potency result was “inactive”.

`CC(C)C[C@H](NC(=O)OCC1c2ccccc2-c2ccccc21)C(=O)O`: the Potency entry was “inactive”.

Consider `CN1CCN(c2c(F)cc3c(=O)c(C(=O)O)cn4c3c2SCC4)CC1`, for which the Potency result is “inactive”.

On to `Cc1cn([C@@H]2O[C@H](CO)[C@@H](O)[C@@H]2F)c(=O)[nH]c1=O`, for which the Potency entry is “inactive”.

Consider `CC(=O)N(CC(O)CN(C(C)=O)c1c(I)c(C(=O)NCC(O)CO)c(I)c(C(=O)NCC(O)CO)c1I)c1c(I)c(C(=O)NCC(O)CO)c(I)c(C(=O)NCC(O)CO)c1I` (stereo not given), for which the Potency result was “inactive”.

For the molecule `CCN(CC)CCNC(=O)COc1ccc(Cl)cc1`, the Potency entry was “inactive”.

Regarding `C[C@@H]1CN(c2c(F)c(N)c3c(=O)c(C(=O)O)cn(C4CC4)c3c2F)C[C@H](C)N1`, the Potency result was “inactive”.

As to `CCOc1ccc(NC(N)=O)cc1`, the Potency result was “inactive”.

Consider `O=C1CCCCC1C1CCCCC1` (stereo not given), for which the Potency result is “inactive”.

Consider `O=C(Cl)c1cccc([N+](=O)[O-])c1`, for which the Potency entry was “inactive”.

With `CC1=C(CC(=O)O)c2cc(F)ccc2/C1=C\c1ccc(S(C)(=O)=O)cc1`, the Potency entry was “inactive”.

Consider `NS(=O)(=O)c1cc(-c2nn[nH]n2)c(NCc2cccs2)cc1Cl`, for which the Potency result is “inactive”.

As to `CCCCC(=O)O[C@]1(C(=O)CO)[C@H](C)C[C@H]2[C@@H]3CCC4=CC(=O)C=C[C@]4(C)[C@@]3(F)[C@@H](O)C[C@@]21C`, the Potency result is “inactive”.

On to `O=C(O)c1cccc(Cl)c1Cl`, for which the Potency entry was “inactive”.

Consider `CCN[C@H]1CN(CCCOC)S(=O)(=O)c2sc(S(N)(=O)=O)cc21`, for which the Potency result is “inactive”.

For `CCc1cc(Cl)c(OC)c(C(=O)NC[C@@H]2CCCN2CC)c1O`, the Potency entry was “inactive”.

`COc1cc(N)c(Cl)cc1C(=O)NC1CCN(Cc2ccccc2)CC1`: the Potency result was “inactive”.

Take `FC(F)(F)C(F)(F)C(F)(F)C(F)(F)C(F)(F)C(F)(F)C(F)(F)C(F)(F)Br`: the Potency entry was “inactive”.

`COC(=O)/C=C(/C)N`: the Potency result is “inactive”.

`CC(C)Nc1nc(N)nc(Cl)n1`: the Potency result is “inactive”.

For the molecule `CCc1nnc(NS(=O)(=O)c2ccc(N)cc2)s1`, the Potency result was “inactive”.

For `O=C(CCCl)NCc1ccccc1`, the Potency entry was “inactive”.

In the case of `CC(C)(CO)[C@@H](O)C(=O)NCCC(=O)O`, the Potency entry is “inactive”.

Take `CO[C@@]1(NC(=O)CSCC#N)C(=O)N2C(C(=O)O)=C(CSc3nnnn3C)CS[C@@H]21`: the Potency entry was “inactive”.

Regarding `CCN(CC)CCOc1ccc(Cc2ccccc2)cc1`, the Potency entry was “inactive”.

The values above are taken from PubChem BioAssay (Tox21).
